The record followed here is PubChem BioAssay (NCATS).

“And” between values parts separate entries of the source, which are not always exact repeats. Identical values can stand only once. Records with an inconclusive call do not appear. The source made the active and inactive calls. Unless noted, the call rests on the fitted dose curve; in most records, active means well fitted curve in the direction sought with a large enough effect; inconclusive means small, poorly fitted or top-dose-only effect, or another doubt; inactive means no such curve, though single readings can be large; an effect the other way counts as inactive or inconclusive.

Experiment [1] concerns the target Arylsulfatase A (Homo sapiens) (UniProt P15289). The experiment in a line: qHTS screen for enhancers of Arylsulfatase A (ASA1): LOPAC Validation Assay (AID 720538). The conditions noted are these: outcome: dose series up to 57.5 µM. The gist of the method: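 MLD patient fibroblasts (SV40, ASA-I179S), 1536-well; adhere 6 hrs; cpd 48h, 37 degree C, 5% CO2; pNCS 0.5mM final in lysis buffer, 14h RT; stop 1N NaOH final; fluor. Ex525/Em598.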
(In qHTS, concentration-response curves come from the screen itself.)

A short description of experiment [2]: qHTS assay for small molecule agonists of the antioxidant response element (ARE) signaling pathway measured by Nrf2-dependant transcriptional activity (AID 720636; active means well fitted curve in the direction sought with a large enough effect in the repeat runs; an effect the other way counts as inactive or inconclusive;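 further: HepG2 cells with an ARE-driven luciferase reporter; % of control where 0% means no effect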). In a few lines: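 Attachment 6 hr at 37 C, then compound versus DMSO vehicle for 16 hr in ARE-luc HepG2 cells (1% dialyzed FBS); luminescence recorded 30 min after ONE-Glo addition at room temperature.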

Experiment [3] is described as follows: qHTS assay for small molecule agonists of the antioxidant response element (ARE) signaling pathway measured by Nrf2-dependant transcriptional activity - cell viability counter screen (AID 720653; active means well fitted curve in the direction sought with a large enough effect in the repeat runs; an effect the other way counts as inactive or inconclusive; further: on the % scale 0 is the no-effect control and ±100 the full control effect). The conditions noted are these: ARE-bla HepG2 viability, CellTiter-Glo ATP luminescence, 16 h; stronger effect = lower value. In a few lines: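 ARE-bla HepG2 cells treated with compounds for 16 h at 37C; this counter screen measures viability as intracellular ATP by CellTiter-Glo luminescence after 30 min at room temperature.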

The target of experiment [4] is T1, Hexokinase-4 (Homo sapiens) + Glucokinase regulatory protein (Homo sapiens) (UniProt P35557+Q14397). Briefly: qHTS assay for inhibitors of recombinant human GCK-GKRP interaction: Diaphorase-coupled assay (AID 743205). The gist of the method:
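25 mM Hepes pH 7.6, 5 mM glucose, 0.4 mM ATP, 4 U/ml G6PDH; 10 nM each GST-GCK/FLAG-GKRP. Kinetic fluorescence read, 1/min × 30 min. Normalized: DMSO ± enzyme = max/min.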

In experiment [5] the target is T1, Hexokinase-4 (Homo sapiens) + Glucokinase regulatory protein (Homo sapiens). Briefly: qHTS assay for inhibitors of recombinant human GCK-GKRP interaction: HTRF assay (AID 743207).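 Further: 0% = DMSO with GCK present and -100% = DMSO wells lacking GCK.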 In a few lines:
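5 nM GST-GCK + 5 nM FLAG-GKRP + 2 uM S6P, pH 7.1 buffer (25 mM Hepes, 2 mM MgCl2, 25 mM KCl, 1 mM DTT, Tween/BSA); pin-transferred cpd; anti-FLAG XL665/anti-GST K; 60 min RT; HTRF.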

A short description of experiment [6]: qHTS Assay for Identifying Gametocytocidal Compounds (AID 743244). Further: potency means the concentration at half of the fitted maximal effect.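 On max response: on the % scale 0 is the no-effect control and ±100 the full control effect; actives lower the fluorescent signal which means gametocytes are killed.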 As to conditions: P. falciparum 3D7 stage III-V gametocytes, alamarBlue, 72 h; max response: stronger effect = lower value. In a few lines: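 P. falciparum 3D7 stage III–V gametocytes (20,000 cells/well) were exposed to compounds for 72 h at 37 °C, 5% CO2. AlamarBlue was then added for 24 h; decreased resorufin fluorescence (Ex 525/Em 598 nm) indicated loss of viability.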

A short description of experiment [7]: qHTS assay for cell viability of HEK293 cells (AID 743288). Further: on the % scale 0 is the no-effect control and ±100 the full control effect; nearly all actives have a fitted effect of over 50% in size. As to conditions: ATP luminescence (CellTiter-Glo), 18 h; max response: stronger effect = lower value. The gist of the method:
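Viable-cell counts were inferred from luciferase-based ATP content in HEK293 cells seeded at 2,000/well, pre-incubated ≥5 h, then dosed with DMSO-solubilised compounds for 18 h at 37 C.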

The nature of experiment [8]: qHTS assay for cell viability of the p53RE-bla HCT-116 cell line (AID 743292). Further: on the % scale 0 is the no-effect control and ±100 the full control effect; nearly all actives have a fitted effect of over 55% in size. In a few lines:
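Compound-exposed HCT-116 (p53RE-bla) cells, 4,000 per well, were kept 16 h at 37 C following a 5 h preincubation. Cell number was estimated from total ATP by CellTiter-Glo luminescence read after 30 min at room temperature.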

Experiment [9] is described as follows: qHTS profiling of the MIPE4 collection as inhibitors of Plasmodium falciparum (3D7) proliferation (AID 743344; call rule not given here;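 further: scaled between DMSO vehicle wells and 0.29 µM artemisinin as full inhibition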). As to conditions: P. falciparum 3D7 in erythrocytes, SYBR Green DNA fluorescence, 72 h; at 28.5 µM (top of the series) unless noted. In a few lines: (§1)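 Parasite DNA was quantified by SYBR Green I fluorescence (ex 485, em 535 nm) after overnight lysis in saponin/Triton buffer at room temperature. Cultures at 0.3% parasitemia and 2.5% hematocrit were first exposed to compound for 72 h at 37 C; signals were normalised to artemisinin (0.29 uM) and vehicle wells.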

Experiment [10] in a line: qHTS profiling of the MIPE4 collection as inhibitors of Plasmodium falciparum (DD2) proliferation (AID 743345; call rule not given here). The conditions noted are these: P. falciparum Dd2 in erythrocytes, SYBR Green DNA, 72 h; at 28.5 µM (top of the series) unless noted. In a few lines:
as §1

The nature of experiment [11]: qHTS profiling of the MIPE4 collection as inhibitors of Plasmodium falciparum (DD2) proliferation (Rep 2) (AID 743346; call rule not given here). As to conditions: P. falciparum Dd2 in erythrocytes, SYBR Green DNA, 72 h; at 28.5 µM (top of the series) unless noted. The gist of the method: as §1
Experiment [12] is described as follows: qHTS profiling of the MIPE4 collection as inhibitors of Plasmodium falciparum (HB3) proliferation (AID 743347; call rule not given here;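 further: plate controls were DMSO vehicle wells for no effect and artemisinin wells for full effect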). As to conditions: P. falciparum HB3 in erythrocytes, SYBR Green DNA, 72 h; at 28.5 µM (top of the series) unless noted. In a few lines:
as §1

The nature of experiment [13]: qHTS for compounds that reverse cellular toxicity of Amyloid beta (A-beta) peptide in yeast: LOPAC Validation Assay (AID 720559).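 Further: plate controls were DMSO for no effect and equimolar ferric chloride plus clioquinol rescue for full effect.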 The gist of the method: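 Medium dispensed, compounds pinned, A-beta yeast suspension added; plates held at 30 C for 48 hr; absorbance measured at 600 nm to gauge growth; values scaled between DMSO and FeCl3/clioquinol (equimolar) controls.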

Experiment [14] is described as follows: qHTS for Activators of Parkin Expression: LOPAC Validation Assay (NLuc Reporter) (AID 720572). The gist of the method: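 NLuc signal, read 10 min after reagent and following a prior FLuc read, is normalized to DMSO (0) and positive controls (100%). Cells: neuronal Parkin-promoter coincidence reporter line; compounds tested 7-point, 24 h, 37 C, 5% CO2.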
Experiment [15] can be described thus: qHTS for Activators of Parkin Expression: LOPAC Validation Assay (FLuc Reporter) (AID 720573). The gist of the method:
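Cells seeded, 24 h; compounds pinned, 7-pt dose response; 24 h at 37 C/5% CO2; volume reduced; FLuc reagent 10 min RT; luminescence read. Normalization: DMSO = 0, positive control = 100%.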

Experiment [16] is described as follows: qHTS profiling for inhibitors of Plasmodium falciparum (3D7) proliferation (AID 743322).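 Further: infected erythrocytes exposed to compound for 72 h before lysis; 100% = DMSO vehicle wells and 0% = 0.29 µM artemisinin.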 The conditions noted are these: P. falciparum 3D7 proliferation; at 28.7 µM (top of the series) unless noted. In a few lines: as §1
Experiment [17] is described as follows: qHTS profiling for inhibitors of Plasmodium falciparum (DD2) proliferation (AID 743323; call rule not given here). The conditions noted are these: lower = more inhibition; at 28.7 µM (top of the series) unless noted. In a few lines: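 SYBR Green fluorescence (ex 485, em 535 nm) of lysed cultures gives parasite DNA content; wells normalized to artemisinin (0.29 uM) and DMSO controls. Infected red cells: 0.3% parasitemia, 2.5% hematocrit, 72 h, 37 C.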

Experiment [18] can be described thus: qHTS profiling for inhibitors of Plasmodium falciparum (HB3) proliferation (AID 743324).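 Further: 100% = DMSO vehicle wells and 0% = artemisinin-treated control wells.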 As to conditions: Plasmodium falciparum HB3 blood-stage proliferation; at 28.7 µM (top of the series) unless noted. In a few lines:
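SYBR Green fluorescence (485 ex/535 em) of lysed cultures, incubated overnight at room temperature in the dark, quantifies parasite DNA. Infected erythrocytes at 0.3% parasitemia and 2.5% hematocrit were exposed 72 h; values normalized to DMSO and 0.29 uM artemisinin controls.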

T1 sequence (P35557 whole entry, looked up): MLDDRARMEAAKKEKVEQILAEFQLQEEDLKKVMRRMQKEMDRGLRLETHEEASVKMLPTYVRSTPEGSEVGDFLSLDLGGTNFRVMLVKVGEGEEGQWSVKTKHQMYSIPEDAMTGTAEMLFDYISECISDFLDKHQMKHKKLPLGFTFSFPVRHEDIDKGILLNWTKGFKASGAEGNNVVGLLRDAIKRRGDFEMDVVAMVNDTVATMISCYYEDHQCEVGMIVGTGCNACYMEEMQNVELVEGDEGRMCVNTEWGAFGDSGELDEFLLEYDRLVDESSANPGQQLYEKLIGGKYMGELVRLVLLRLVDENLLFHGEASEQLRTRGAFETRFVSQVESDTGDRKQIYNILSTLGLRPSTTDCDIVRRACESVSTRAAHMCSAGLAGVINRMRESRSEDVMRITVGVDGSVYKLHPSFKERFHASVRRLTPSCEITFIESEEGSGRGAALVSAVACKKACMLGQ
T1 sequence (Q14397 whole entry, looked up): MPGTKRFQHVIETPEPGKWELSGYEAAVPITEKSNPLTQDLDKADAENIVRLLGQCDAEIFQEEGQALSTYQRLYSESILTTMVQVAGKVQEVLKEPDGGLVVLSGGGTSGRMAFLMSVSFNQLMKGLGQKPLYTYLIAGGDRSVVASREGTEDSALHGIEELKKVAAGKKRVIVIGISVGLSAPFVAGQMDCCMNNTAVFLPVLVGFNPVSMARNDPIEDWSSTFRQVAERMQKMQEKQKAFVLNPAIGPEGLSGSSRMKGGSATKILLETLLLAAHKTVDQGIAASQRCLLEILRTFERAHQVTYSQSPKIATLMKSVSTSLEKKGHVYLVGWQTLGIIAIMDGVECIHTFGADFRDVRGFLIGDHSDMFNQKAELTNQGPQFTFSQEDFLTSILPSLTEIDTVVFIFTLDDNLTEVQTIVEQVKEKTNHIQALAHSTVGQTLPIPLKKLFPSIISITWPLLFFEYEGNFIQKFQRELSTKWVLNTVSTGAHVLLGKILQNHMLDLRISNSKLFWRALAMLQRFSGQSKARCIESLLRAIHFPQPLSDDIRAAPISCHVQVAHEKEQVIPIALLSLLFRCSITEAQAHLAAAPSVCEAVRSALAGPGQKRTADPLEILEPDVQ
Arylsulfatase A (Homo sapiens), sequence (P15289 whole entry, looked up): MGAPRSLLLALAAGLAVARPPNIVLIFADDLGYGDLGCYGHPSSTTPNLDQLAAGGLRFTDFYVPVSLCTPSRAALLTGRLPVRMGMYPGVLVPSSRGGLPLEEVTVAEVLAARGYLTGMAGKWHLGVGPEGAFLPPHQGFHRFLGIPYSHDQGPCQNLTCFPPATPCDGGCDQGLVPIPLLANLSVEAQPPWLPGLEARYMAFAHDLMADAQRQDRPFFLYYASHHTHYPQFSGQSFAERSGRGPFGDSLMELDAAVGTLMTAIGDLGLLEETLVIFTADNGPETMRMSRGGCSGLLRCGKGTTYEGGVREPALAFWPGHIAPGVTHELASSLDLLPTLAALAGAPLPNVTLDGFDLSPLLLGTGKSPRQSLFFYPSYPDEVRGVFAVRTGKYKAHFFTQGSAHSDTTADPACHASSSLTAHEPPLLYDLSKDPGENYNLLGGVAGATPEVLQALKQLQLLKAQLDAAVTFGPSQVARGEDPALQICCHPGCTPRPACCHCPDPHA

Consider `NC[C@H](O)c1ccc(O)c(O)c1`, for which the outcome in experiment [1], in [2], in experiment [4] and in experiment [5] was inactive. The max response in experiment [3] is -7.71% (inactive); in experiment [6], 20.6% (inactive) and 26.6% (inactive); in experiment [7] it was -4.13% (inactive). Further, in [8], the Potency entry was “inactive”. Also, the parasite growth, % of DMSO control in experiment [9] is 71.5%. For the same compound, the parasite growth remaining, % of DMSO control (lower = more inhibition) in experiment [10] is 97.8%. For the same compound, the parasite growth, % of control (lower = inhibition) in experiment [11] is 78.3%. The compound also had a growth, % of control in [12] of 82.4%.

Take `CC(C)NCC(O)COc1ccc(COCCOC(C)C)cc1` (stereo not given): the outcome in experiment [1] is “inactive; inhibitor; fitted 0.3793 uM”. Also, the compound was classed as inactive in [13], in [15], in experiment [4] and in [5]. In [14], the Potency entry was “inactive”. The max response in experiment [6] is 24.7% (inactive) and -10.9% (inactive) and -2.93% (inactive). The compound also displayed a parasite growth, % of DMSO control in experiment [9] of 78.7%. For the same compound, the parasite growth remaining, % of DMSO control (lower = more inhibition) in experiment [10] is 102%. Moreover, the parasite growth, % of control (lower = inhibition) in experiment [11] came to 98%. This compound came in with a growth, % of control in [12] of 102%.

For the compound `O=C1CCC(N2C(=O)c3ccccc3C2=O)C(=O)N1` (stereo not given), in experiment [1], the outcome was “inactive; inhibitor; fitted 0.0301 uM”. Further, the call in experiment [13], in experiment [15], in experiment [2], in experiment [4] and in experiment [5] was inactive. For the same compound, the Potency entry in [14] and in experiment [8] was “inactive” each time. In addition, the max response in experiment [3] is 1.28% (inactive); in experiment [6] it was 18.1% (inactive) and 27% (inactive); in experiment [7], -7.06% (inactive). Also, the parasite growth, % of DMSO control in [9] was 93.4%. Moreover, the parasite growth remaining, % of DMSO control (lower = more inhibition) in [10] was determined as 88.8%. Besides, in [11], the parasite growth, % of control (lower = inhibition) is 142%. The growth, % of control in experiment [12] was 114%.

Take `CC(C)C[C@H](NC(=O)[C@@H](O)[C@H](N)Cc1ccccc1)C(=O)O`: the outcome in [1], in experiment [13], in experiment [15], in experiment [4] and in experiment [5] was inactive. The Potency result in experiment [14] is “inactive”. Further, in experiment [6], the max response was -20.9% (inactive) and 9.59% (inactive). The compound also gave a remaining parasite growth % (stronger effect = lower value) in experiment [16] of 2.82%. In addition, the activity, percent of control in experiment [17] came to 6.99%. Also, the parasite growth, % of DMSO control in experiment [9] turned out to be 7.87%. In addition, the parasite growth remaining, % of DMSO control (lower = more inhibition) in experiment [10] turned out to be 10.1%. In [11], the parasite growth, % of control (lower = inhibition) is 16%. In experiment [12], this compound showed a growth, % of control of 6.17%.

With `CC(C)(C)NCC(O)c1ccc(O)c(CO)c1` (stereo not given), the outcome in [1] was “inactive; inhibitor; fitted 8.4921 uM”. Also, the compound was called inactive in [13] and in experiment [15]. In [14], the Potency entry was “inactive”. Besides, the max response in experiment [6] was 0.0655% (inactive) and 23.1% (inactive).

For `CN1CCN(CCCN2c3ccccc3Sc3ccc(C(F)(F)F)cc32)CC1`, the outcome in experiment [1], in experiment [13], in [15], in experiment [4] and in experiment [5] was inactive. For the same compound, the Potency result in experiment [14] is “inactive”. In addition, the Potency in experiment [6] is 3.16 µM (active). For the same compound, the parasite growth, % of DMSO control in [9] was 108%. In experiment [10], the parasite growth remaining, % of DMSO control (lower = more inhibition) is 97.5%. In experiment [11], the parasite growth, % of control (lower = inhibition) stood at 101%.

For `O=c1n(CCCN2CCN(c3cccc(Cl)c3)CC2)nc2ccccn12`, the outcome in [1], in experiment [13], in experiment [15], in experiment [4] and in experiment [5] was inactive. Moreover, the Potency result in experiment [14] is “inactive”. Also, the max response in [6] is 8.61% (inactive) and 11.5% (inactive). Besides, in experiment [9], the parasite growth, % of DMSO control turned out to be 60.5%. In experiment [10], the parasite growth remaining, % of DMSO control (lower = more inhibition) came out at 82.9%. In addition, the parasite growth, % of control (lower = inhibition) in experiment [11] worked out at 72.8%. Also, in experiment [12], the growth, % of control was found to be 92.5%.

On to `CCN(CC)CCCC(C)Nc1ccnc2cc(Cl)ccc12` (stereo not given), for which the result in experiment [1], in experiment [13], in experiment [15], in experiment [4] and in [5] was inactive. The Potency result in experiment [14] is “inactive”. Further, the remaining parasite growth % (stronger effect = lower value) in [16] was 0.37%. Also, in [17], the activity, percent of control worked out at 2.54%. For the same compound, in experiment [18], the remaining proliferation (% of control), lower = more inhibition stood at 0.178%. This compound returned a parasite growth, % of DMSO control in [9] of 19.3%. Besides, the parasite growth remaining, % of DMSO control (lower = more inhibition) in [10] is 10.1%. Also, the parasite growth, % of control (lower = inhibition) in [11] amounted to 15.1%. For the same compound, the growth, % of control in [12] is 41.8%.
